Activity calls are given as the source filed them.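 The calls were made as follows: active = calcium response above 60% of the acetylcholine maximum at human M5, as a positive modulator; inactive = the rest.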
The compounds below were run against Muscarinic acetylcholine receptor M5 (Homo sapiens) (UniProt P08912) (assay: potentiators of ACh response at human M5 – cell-based, single concentration, CHO-K1 hM5, calcium flux (AID 743100)). Details: CHO-K1 hM5, Fluo-4 calcium flux, ACh EC20, stronger effect = higher value; at 10 µM unless noted.
Sequence of Muscarinic acetylcholine receptor M5 (Homo sapiens) (P08912 whole entry, looked up): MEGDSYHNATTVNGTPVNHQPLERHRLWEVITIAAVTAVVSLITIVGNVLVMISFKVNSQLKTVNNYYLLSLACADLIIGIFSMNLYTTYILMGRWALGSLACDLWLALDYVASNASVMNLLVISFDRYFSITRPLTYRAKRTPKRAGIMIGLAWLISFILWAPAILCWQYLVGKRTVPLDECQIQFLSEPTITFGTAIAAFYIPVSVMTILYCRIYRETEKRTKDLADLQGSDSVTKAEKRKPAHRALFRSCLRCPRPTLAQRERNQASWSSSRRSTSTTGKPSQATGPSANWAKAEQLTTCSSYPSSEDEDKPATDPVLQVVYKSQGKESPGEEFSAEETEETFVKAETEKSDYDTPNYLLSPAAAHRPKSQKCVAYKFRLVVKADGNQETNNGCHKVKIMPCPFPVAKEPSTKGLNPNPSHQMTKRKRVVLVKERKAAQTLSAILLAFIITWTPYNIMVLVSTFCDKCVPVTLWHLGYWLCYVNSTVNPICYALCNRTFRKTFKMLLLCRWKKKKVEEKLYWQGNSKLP
In the case of CCN(Cc1ccccc1)C(=O)C1CCN(S(=O)(=O)c2ccccc2Cl)CC1, the % ACh max response is reported as 33.6% [at 30 µM] (inactive).
CCN(CC1CCN(S(=O)(=O)c2ccc(OC)cc2)CC1)C(=O)c1ccccc1 was tested, and the % ACh max response was 15.2% (inactive).
For CCN(Cc1ccccc1)C(=O)C1CCN(S(=O)(=O)c2ccc(Br)cc2)CC1, the % ACh max response was 62.1% [at 30 µM] (active).
For CCN(Cc1ccccc1)C(=O)C1CCN(S(=O)(=O)c2cccc(C(F)(F)F)c2)CC1, the % ACh max response was 63.9% [at 30 µM] (active).
CCN(Cc1ccccc1)C(=O)C1CCN(S(=O)(=O)c2ccc3[nH]ncc3c2)CC1 was tested, and the % ACh max response was 84.3% [at 30 µM] (active).
CCN(C(=O)C1CCN(S(=O)(=O)c2ccc(OC)cc2)CC1)[C@H](C)c1ccccc1 was tested, and the % ACh max response was 91.8% [at 30 µM] (active).
CCN(C(=O)C1CCN(S(=O)(=O)c2ccc3c(c2)CCO3)CC1)[C@H](C)c1ccccc1 was tested, and the % ACh max response was 97.5% (active).
CCN(Cc1ccccc1C)C(=O)C1CCN(S(=O)(=O)c2ccc3cn[nH]c3c2)CC1 was tested, and the % ACh max response was 85.1% (active).
For CCN(Cc1cccc(C)c1)C(=O)C1CCN(S(=O)(=O)c2ccc3cn[nH]c3c2)CC1, the % ACh max response was 85.8% (active).
With CCN(Cc1ccccc1)C(=O)C1CCN(S(=O)(=O)c2ccc(C(F)(F)F)cc2)CC1 the % ACh max response was 62.6% [at 30 µM] (active).
With CCN(Cc1ccccc1)C(=O)C1CCN(S(=O)(=O)c2ccc3occc3c2)CC1 the % ACh max response was 82.1% [at 30 µM] (active).
CCN(Cc1ccccc1)C(=O)C1CCN(S(=O)(=O)Cc2ccc(Cl)cc2)CC1 was tested, and the % ACh max response was 16% [at 30 µM] (inactive).
In the case of CCN(CC1CCN(S(=O)(=O)c2ccc3occc3c2)CC1)C(=O)c1ccccc1, the % ACh max response is reported as 10.9% (inactive).
For CCN(Cc1ccccc1)C(=O)C1CCN(S(=O)(=O)c2ccc3c(cnn3C)c2)CC1, the % ACh max response was 63.3% (active).
With CCN(Cc1ccccc1)C(=O)C1CCN(S(=O)(=O)c2ccc(C)s2)CC1 the % ACh max response was 68.8% [at 30 µM] (active).
In the case of CCN(Cc1ccccc1)C(=O)C1CCN(S(=O)(=O)c2ccc(C)cc2)CC1, the % ACh max response is reported as 73.7% [at 30 µM] (active).
With CCN(Cc1ccc(-c2ccccc2)cc1)C(=O)C1CCN(S(=O)(=O)c2ccc3cn[nH]c3c2)CC1 the % ACh max response was 24.8% (inactive).
CCN(Cc1ccccc1C(F)(F)F)C(=O)C1CCN(S(=O)(=O)c2ccc3occc3c2)CC1 was tested, and the % ACh max response was 84.8% (active).
For CCN(Cc1ccccc1)C(=O)C1CCN(S(=O)(=O)c2ccc(OC)c(OC)c2)CC1, the % ACh max response was 56% [at 30 µM] (inactive).
